CD11b adhes inh = inhibitors of CD11b/CD18 adhesion to fibrinogen, primary screen, K562 cells, luminescence | Integrin beta-2 (Homo sapiens) + Integrin alpha-M (Homo sapiens), P05107+P11215 | ATPlite luminescence; Mn2+ added to activate the integrin | inhibition, % at 10 µM | 93,000 tested, 0.54% active;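 active = primary inhibition of 50% or more at 10 µM, then 40% or more on retest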
CYP2C19 inh = blockers of cytochrome P450 2C19 activity – biochemical, luminescence, ADME assay, primary screen; P33261; CYP2C19 Supersomes, luciferin-H EGE luminescence, 30 min; inhibition, % at 5 µM; 96,000 tested, 21% active;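 active = CYP2C19 inhibition above a set limit at 5 µM in the primary screen, cut at about 50% in these data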
CYP2C9 inhib = blockers of cytochrome P450 2C9 activity – biochemical, luminescence, ADME assay, primary screen. P11712. CYP2C9 Supersomes, luciferin-H conversion. inhibition, % at 5 µM. 96,000 tested, 20% active;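 active = blocking of liver enzyme CYP2C9 beyond about 50% at 5 µM, limit read from the data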
Target sequence (P11712 whole entry, looked up): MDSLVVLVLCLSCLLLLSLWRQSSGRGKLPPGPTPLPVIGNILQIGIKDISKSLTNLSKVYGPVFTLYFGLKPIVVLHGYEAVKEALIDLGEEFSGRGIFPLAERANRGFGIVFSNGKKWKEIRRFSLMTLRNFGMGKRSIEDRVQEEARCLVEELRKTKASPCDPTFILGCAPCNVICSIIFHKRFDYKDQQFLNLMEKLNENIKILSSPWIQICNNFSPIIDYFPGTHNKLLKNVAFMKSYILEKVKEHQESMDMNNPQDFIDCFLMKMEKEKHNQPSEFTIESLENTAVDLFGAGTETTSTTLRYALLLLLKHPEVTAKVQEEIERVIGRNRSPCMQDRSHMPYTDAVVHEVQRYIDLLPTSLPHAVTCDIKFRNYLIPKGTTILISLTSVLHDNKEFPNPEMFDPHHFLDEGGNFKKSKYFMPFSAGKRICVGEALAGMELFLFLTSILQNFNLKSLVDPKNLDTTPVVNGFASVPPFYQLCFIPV
CYP2C9 activ = human CYP2C9 activators, primary screen, biochemical, luminescence. Cytochrome P450 2C9 (Homo sapiens), P11712. recombinant CYP2C9, luciferin-H conversion; active compounds read high; factor 1 = untreated enzyme, 0 = blocked. activation factor at 5 µM. 96,000 tested, 1.4% active;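 active = activation factor of 2 or more for CYP2C9 at a 5 µM dose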
Mac1 fbg enh = enhancers of CD11b/CD18 adhesion to fibrinogen, primary screen, K562 cells, luminescence; ATPlite luminescence; activation, % at 10 µM; 93,000 tested, 0.07% active; Integrin beta-2 (Homo sapiens) + Integrin alpha-M (Homo sapiens), P05107+P11215; AID 1499, 2009;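 active = 10 µM primary screen giving 50% or more activity, confirmed by 40% or more on retest at that dose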
CYP2C19 act = human CYP2C19 activators, primary screen, biochemical, luminescence; recombinant CYP2C19, luciferin-H EGE luminescence; active compounds read high; 0 = fully inhibited enzyme, 1 = untreated enzyme; activation factor at 5 µM; Cytochrome P450 2C19 (Homo sapiens), P33261; 96,000 tested, under 10 active;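 active = activation factor of at least 2 at 5 µM in the primary screen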
Large screens that a line does not name were inactive. The list is not random: actives were taken first. Their share in the collection is about 28%.

Cc1c(C(=O)c2no[n+]([O-])c2C(=O)c2cnn(C)c2C)cnn1C	none
CCn1c(=O)cc(SCC(=O)N2CCN(Cc3ccc4c(c3)OCO4)CC2)c2ccccc21	none
Cc1ccccc1-c1nnn(CC(=O)NCc2ccc3c(c2)OCO3)n1	CYP2C9 inhib 81.9
COC(=O)C(C)Sc1nnc2n(-c3cccc(C)c3)c(=O)c3c4c(sc3n12)CCCC4 (stereo not drawn)	none
Cc1occc1-c1nnc(SCC(=O)NCc2cccs2)n1-c1ccc(F)cc1	CYP2C9 inhib 63
CCn1c(=O)cc(SCC(=O)NCc2ccc(C)o2)c2ccccc21	CYP2C9 activ 2
COC(=O)CC(NC(=O)c1ccco1)c1cccc2ccccc12 (stereo not drawn)	CYP2C19 inh 64
O=C1/C(=C/c2ccccc2)CCCc2ccccc21	none
c1cncc(-c2nnc3sc(C4CCCCC4)nn23)c1	CYP2C19 inh 94
COC(=O)Cn1nnc(-c2cccc(OC)c2)n1	none
COc1cccc(CNn2cnnc2)c1OCc1ccc(F)cc1	CYP2C19 inh 86, CYP2C9 inhib 57
CCCC1CCC(c2ccc(C(=O)NN)cc2)CC1 (stereo not drawn)	none (no result: CYP2C19 inh, CYP2C9 inhib, CYP2C9 activ, CYP2C19 act)
Cc1scc(C(=O)N/N=C/c2ccc(OCC(C)C)cc2)c1C	CYP2C19 inh 72, CYP2C9 inhib 82
O=C(c1cc(F)c(F)cc1Cl)N1CCOCC1	none
C=CCOC(=O)C1=C(C)Nc2ncnn2C1c1cc(Br)ccc1F (stereo not drawn)	none (no result: CD11b adhes inh, Mac1 fbg enh)
Cc1ccccc1-c1nnc(SCc2ccccc2)o1	CYP2C19 inh 72.7, CYP2C9 inhib 58.9
N#Cc1nc(-c2ccccc2)oc1NCc1ccco1	CYP2C9 inhib 74.3
O=C(O)c1ccc2c(c1)-c1nc3ccccc3n1C2=O	none
O=C(CSc1ncccc1C(=O)O)NCc1ccc(F)cc1	none
COCCNC(=O)CCc1c(C)nc2c(-c3ccc(F)cc3)c(C)nn2c1C	none
Cc1cccc(-c2ccc(C=Nc3c(C)n(C)n(-c4ccccc4)c3=O)o2)c1	none
CC[n+]1c(/C=C2/C=C(C)CC(C)(C)C2)sc2ccc(OC)cc21	none (no result: CD11b adhes inh, Mac1 fbg enh)
CCC(C(=O)N1CCc2cc(OC)c(OC)cc2C1)c1ccccc1 (stereo not drawn)	CYP2C19 inh 73, CYP2C9 inhib 73 (no result: CD11b adhes inh, Mac1 fbg enh)
COc1ccc(C2N=C(c3ccccc3)C(C)(C)N2O)cc1OC (stereo not drawn)	none
O=c1c2ccccc2c(-c2ccccc2)nn1Cc1ccc(Cl)cc1	CYP2C19 inh 66, CYP2C9 inhib 58 (no result: CD11b adhes inh, Mac1 fbg enh)
CCOC(=O)N1CCC(n2c(SCC(=O)N3CCC(C)CC3)nc3ccccc3c2=O)CC1	CYP2C19 inh 57.4, CYP2C9 inhib 59.9
CCc1nn(C(C)C(=O)N2CCN(Cc3ccccc3)CC2)c(=O)c2cc3occc3n12 (stereo not drawn)	CYP2C19 inh 66, CYP2C9 inhib 67
CCn1c(SCC(=O)N/N=C/c2ccc(C)o2)nnc1-c1ccccc1	none
Cc1cc2c(=O)n(Cc3ccco3)c(SCC(=O)c3ccc(Cl)s3)nc2s1	CYP2C19 inh 57.1, CYP2C9 inhib 76.0
CC(=O)C1=C(c2ccccc2)NC(=O)NC1c1ccccc1OCC#N (stereo not drawn)	none
CCOC(=O)C1=C(C)NC(=O)NC1c1cccnc1 (stereo not drawn)	none
O=C(COC(=O)c1cccnc1Nc1cccc(C(F)(F)F)c1)NC1CCS(=O)(=O)C1 (stereo not drawn)	none (no result: CYP2C19 inh, CYP2C9 inhib, CYP2C9 activ, CYP2C19 act)
Cc1ccc(S(=O)(=O)Cc2ccc(C(=O)O)o2)cc1	none
CCOC(=O)c1ccccc1NC(=O)/C(C)=C/C(=O)O	none (no result: CD11b adhes inh, Mac1 fbg enh)
CCC1CCCCN1S(=O)(=O)c1ccc(S(=O)(=O)N(Cc2cccs2)C2CC2)cc1 (stereo not drawn)	CYP2C19 inh 69, CYP2C9 inhib 71
CC(C)CNC(=O)c1ccc(Cl)c(Cl)c1	none
O=C(O)CCCCCN=C1CCc2ccccc2N1	none
CSC1=C(C#N)C(c2ccccc2C)C(C#N)=C(N)N1 (stereo not drawn)	CYP2C19 inh 86, CYP2C9 inhib 99
O=C(NCc1cccnc1)c1sc2ccccc2c1Cl	CYP2C19 inh 88
Cc1ccc(S(=O)(=O)N/N=C/c2cccc([N+](=O)[O-])c2)cc1	none (no result: CYP2C19 inh, CYP2C9 inhib, CYP2C9 activ, CYP2C19 act)
Cc1nc(SCC(=O)NCc2ccccc2)c2oc3ccccc3c2n1	CYP2C9 inhib 78.8
c1csc(CN2CCOCC2)c1	CYP2C19 inh 94, CYP2C9 inhib 100
Cc1sc2ncnc(NCCc3ccc(S(N)(=O)=O)cc3)c2c1C	CD11b adhes inh 51
O=C(CCn1nc(-c2ccccc2)c2ccccc2c1=O)N1CCN(c2ccccc2)CC1	CYP2C19 inh 90, CYP2C9 inhib 85
CCCN(CCC)C(=O)CSc1nc2ccsc2c(=O)n1NC(=O)c1ccccc1	CYP2C9 inhib 66
O=C(c1ccc(Cn2c(=O)[nH]c3ccccc3c2=O)cc1)N1CCN(c2ccc(Cl)cc2)CC1	none
CCOc1cccc(-c2nnc3sc(C4CCCCC4)nn23)c1	CYP2C19 inh 94
CCC(=O)c1ccc(OCC(O)CN(CCc2ccccc2)Cc2ccccc2)cc1 (stereo not drawn)	CYP2C19 inh 53, CYP2C9 inhib 70
Cc1cc(C(=O)CSc2nnc(-c3cccs3)o2)c(C)n1-c1ccccc1	CYP2C19 inh 66, CYP2C9 inhib 89
COc1ccc(CNC(=O)C(NS(=O)(=O)c2ccc3c(c2)CCCN3C(C)=O)C(C)C)cc1 (stereo not drawn)	none
O=C(Cc1ccccc1)N1CCN(C(=O)c2cccs2)CC1	CYP2C19 inh 81
CC(Sc1ccc(Cl)cc1)C(=O)NCc1ccc2c(c1)OCO2 (stereo not drawn)	CYP2C19 inh 76.2, CYP2C9 inhib 99.5
COc1cccc(NC(=O)[C@@H]2CCCN2C(=O)C2CCN(S(=O)(=O)c3ccc(C)cc3)CC2)c1	none
COc1nc(N(C#N)CC(N)=O)nc(N2CCCC2)n1	none
C=CCNC(=S)N/N=C(\C)c1ccccn1	none
O=C(CSc1nc2cc(Cl)ccc2o1)NCCc1ccccc1	CYP2C19 inh 50.9, CYP2C9 inhib 65.1
COCc1nc2ccccc2n1CCOc1ccccc1OC	CYP2C19 inh 59.6
